Test results reported in PubChem BioAssay.
Inconclusive results are not listed. Calls of active or inactive are those of the source.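 Rule for the calls, unless noted: active = GFP signal, as percent of the solvent control, above the screen mean plus 3 SD, about 149; inconclusive = no reading because the compound's own fluorescence upset strain identification; inactive = the rest.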

Assays:
[1] = yeast TOR pathway RPL19A-GFP modulators, primary screen, cell-based, S. cerevisiae, multiplex flow cytometry (AID 1862; in the data active = percent of DMSO control GFP below about 86%;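 note: lower values mimic rapamycin by blocking the RPL19A rise seen in DMSO cells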); settings: S. cerevisiae RPL19A-GFP strain, flow cytometry fluorescence, 3 h; at 10 µM; stronger effect = lower value
[2] = modulators of MEP2-GFP levels in yeast, primary screen, S. cerevisiae, multiplex flow cytometry (AID 1867;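 active = GFP response, as percent of the DMSO control, above the screen-wide mean plus 3 SD, about 139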;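 note: median GFP channel fluorescence of barcode-gated MEP2-GFP cells measured by flow cytometry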); settings: S. cerevisiae MEP2-GFP strain, 3 h, at 10 µM, stronger effect = higher value, 100% means same as DMSO wells
[3] = modulators of CIT2-GFP expression in yeast, primary screen, S. cerevisiae, GFP fusion, multiplex flow cytometry (AID 1870;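 active = percent response above a set limit, the screen-wide mean plus 3 SD, cut at about 130% in these data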;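 note: barcoded CIT2-GFP strain pooled with four other GFP strains with rapamycin as positive control; median GFP fluorescence per well over plate mean of DMSO wells so 100% = DMSO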); settings: 3 h, at 10 µM, stronger effect = higher value
[4] = modulators of LAP4-GFP expression in yeast, primary screen, S. cerevisiae, multiplex flow cytometry (AID 1873); settings: 3 h, at 10 µM, stronger effect = higher value
[5] = modulators of AGP1-GFP expression in yeast TOR pathway, primary screen, cell-based, multiplex flow cytometry, S. cerevisiae (AID 1887;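 active = GFP signal above the screen-wide mean plus 3 SD, that is over about 124.5% of the solvent control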;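 note: AGP1-GFP fusion strain of S. cerevisiae within a five-strain barcoded multiplex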); settings: 3 h, at 10 µM, stronger effect = higher value
[6] = inhibitors of CD8+ T cell-vesicle binding, pilot screen, LFA-1/ICAM-1 modulator project, MLPCN validation set, flow cytometry (AID 2523;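 active = response below a set limit, under 55% cells CD8-positive and vesicle-bound, and CD8 cells' 90th-percentile brightness under 279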;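 for vesicle binding response: mean PE anti-B7-1 fluorescence of CD8+ cells relative to row control; 100% = QL9-loaded vesicles with DMSO vehicle in the same plate row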); settings: 2C mouse CD8+ T cells, at 7 µM, stronger effect = lower value; double positive events: measured here: CD8+/vesicle+ event percentage
[7] = molecular target: Integrin beta-1 (Homo sapiens) + Integrin alpha-4 (Homo sapiens) (UniProt P13612+P05556); assay: inhibition of HUTS-21 binding to VLA-4, pilot screen, VLA-4 allosteric modulator project, U937 cells, HUTS-21 mAb, flow cytometry, validation set (AID 2674;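 active = inhibition above 50%, about 3 SD of the validation set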;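 note: antibody binding induced by the VLA-4 ligand LDV present at three times its Kd; 0% = LDV ligand with antibody and no compound and 100% = antibody without LDV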); settings: HUTS-21 LIBS mAb binding, at 6.7 µM, stronger effect = higher value, binding induced by LDV ligand
Sequence of Integrin beta-1 (Homo sapiens) + Integrin alpha-4 (Homo sapiens) (P05556 whole entry, looked up): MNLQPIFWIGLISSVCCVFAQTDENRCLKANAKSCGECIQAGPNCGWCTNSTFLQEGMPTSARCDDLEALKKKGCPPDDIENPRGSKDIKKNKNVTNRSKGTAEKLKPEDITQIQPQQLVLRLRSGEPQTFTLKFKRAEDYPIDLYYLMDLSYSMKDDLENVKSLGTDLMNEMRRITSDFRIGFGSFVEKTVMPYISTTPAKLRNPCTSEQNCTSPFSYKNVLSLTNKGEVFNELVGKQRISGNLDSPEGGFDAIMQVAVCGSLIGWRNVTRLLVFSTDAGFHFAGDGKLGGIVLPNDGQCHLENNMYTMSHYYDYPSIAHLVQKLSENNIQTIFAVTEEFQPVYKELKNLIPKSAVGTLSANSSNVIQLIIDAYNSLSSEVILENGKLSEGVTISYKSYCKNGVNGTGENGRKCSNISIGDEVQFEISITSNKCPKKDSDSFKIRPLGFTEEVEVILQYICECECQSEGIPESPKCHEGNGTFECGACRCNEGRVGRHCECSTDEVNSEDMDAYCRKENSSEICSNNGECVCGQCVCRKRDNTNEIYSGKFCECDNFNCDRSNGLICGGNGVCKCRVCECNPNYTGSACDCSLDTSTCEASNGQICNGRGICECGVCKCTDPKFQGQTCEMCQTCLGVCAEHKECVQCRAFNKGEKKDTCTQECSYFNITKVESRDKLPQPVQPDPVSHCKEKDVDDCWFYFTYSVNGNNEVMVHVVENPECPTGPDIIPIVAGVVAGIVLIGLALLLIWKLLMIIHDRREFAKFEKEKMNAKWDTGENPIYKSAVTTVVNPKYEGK
Sequence of Integrin beta-1 (Homo sapiens) + Integrin alpha-4 (Homo sapiens) (P13612 whole entry, looked up): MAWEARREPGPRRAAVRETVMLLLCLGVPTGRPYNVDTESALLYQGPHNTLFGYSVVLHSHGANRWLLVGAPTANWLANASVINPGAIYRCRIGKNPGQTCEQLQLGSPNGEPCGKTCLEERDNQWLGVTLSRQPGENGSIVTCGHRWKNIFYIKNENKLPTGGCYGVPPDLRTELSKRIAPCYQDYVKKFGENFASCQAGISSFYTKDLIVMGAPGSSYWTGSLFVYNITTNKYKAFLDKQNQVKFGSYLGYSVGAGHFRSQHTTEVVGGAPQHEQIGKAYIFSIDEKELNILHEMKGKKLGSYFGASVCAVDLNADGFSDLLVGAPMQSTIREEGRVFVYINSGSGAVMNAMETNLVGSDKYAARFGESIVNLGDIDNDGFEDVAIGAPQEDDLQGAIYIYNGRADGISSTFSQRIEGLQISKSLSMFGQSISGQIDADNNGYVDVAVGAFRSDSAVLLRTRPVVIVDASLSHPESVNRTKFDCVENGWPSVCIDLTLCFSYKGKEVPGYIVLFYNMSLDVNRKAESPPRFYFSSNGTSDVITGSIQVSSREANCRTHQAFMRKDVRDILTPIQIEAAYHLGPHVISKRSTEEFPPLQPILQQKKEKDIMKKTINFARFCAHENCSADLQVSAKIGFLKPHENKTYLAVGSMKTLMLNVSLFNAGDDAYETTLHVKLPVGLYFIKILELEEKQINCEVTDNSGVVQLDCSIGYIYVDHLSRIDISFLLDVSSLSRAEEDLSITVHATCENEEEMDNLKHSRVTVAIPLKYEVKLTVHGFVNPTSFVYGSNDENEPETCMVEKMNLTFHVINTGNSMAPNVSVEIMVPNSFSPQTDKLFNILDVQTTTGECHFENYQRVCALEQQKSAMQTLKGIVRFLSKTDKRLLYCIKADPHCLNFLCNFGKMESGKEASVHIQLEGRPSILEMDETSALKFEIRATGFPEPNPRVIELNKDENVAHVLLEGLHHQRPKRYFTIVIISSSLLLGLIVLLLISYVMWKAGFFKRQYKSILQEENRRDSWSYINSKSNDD

[8] = superoxide lowering in aged yeast cells, pilot screen, validation compound set (AID 2706;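 active = superoxide response below 65% of plate, a cut near 3 SD across the whole screen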;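 note: yeast exposed to compound for one week at 30 degrees C before staining; 100% = mean of all compound wells on the same plate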); settings: S. cerevisiae aging, superoxide DHE fluorescence; at 10 µM; stronger effect = lower value
[9] = molecular target: Beta-adrenergic receptor kinase 1 (Homo sapiens) (UniProt P25098); assay: GRK2 binders displacing RNA aptamer, biochemical, validation, human GRK2, bead flow cytometry (AID 488806;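 active = aptamer binding inhibition above 30%, about 3 SD of noise from non-fluorescent compounds; inactive = inhibition at or below 30%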); settings: bead-bound GRK2, FAM-aptamer displacement, at 10 µM, stronger effect = higher value
Sequence of Beta-adrenergic receptor kinase 1 (Homo sapiens) (P25098 whole entry, looked up): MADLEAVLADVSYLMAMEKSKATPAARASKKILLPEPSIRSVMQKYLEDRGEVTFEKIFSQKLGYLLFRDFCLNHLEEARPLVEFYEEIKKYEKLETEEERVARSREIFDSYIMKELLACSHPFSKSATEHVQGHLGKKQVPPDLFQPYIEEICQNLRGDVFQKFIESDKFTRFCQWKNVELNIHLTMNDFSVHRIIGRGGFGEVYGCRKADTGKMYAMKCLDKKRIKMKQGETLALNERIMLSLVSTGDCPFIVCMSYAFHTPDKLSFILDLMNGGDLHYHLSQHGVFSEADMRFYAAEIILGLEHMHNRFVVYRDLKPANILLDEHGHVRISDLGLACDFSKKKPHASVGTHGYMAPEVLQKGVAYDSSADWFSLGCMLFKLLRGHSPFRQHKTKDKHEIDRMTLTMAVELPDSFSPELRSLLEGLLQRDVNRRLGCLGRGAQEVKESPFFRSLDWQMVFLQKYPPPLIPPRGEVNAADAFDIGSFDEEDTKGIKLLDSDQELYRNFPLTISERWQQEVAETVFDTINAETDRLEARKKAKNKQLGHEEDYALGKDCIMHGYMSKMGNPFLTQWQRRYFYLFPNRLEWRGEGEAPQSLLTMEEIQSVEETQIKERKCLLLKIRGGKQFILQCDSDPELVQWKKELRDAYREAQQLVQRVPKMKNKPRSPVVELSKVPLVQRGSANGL

[10] = molecular target: Beta-2 adrenergic receptor (Homo sapiens) (UniProt P07550); assay: beta2AR agonists driving receptor internalization, pilot screen, cell-based, FAP fluorogen, flow cytometry, validation set (AID 504459;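 active = percent response above 42, roughly 3 SD of non-fluorescent test compounds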;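 note: agonist-driven loss of surface beta2AR via internalization measured by FAP dye flow cytometry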); settings: Am2.2-beta2AR cells, FAP surface receptor flow cytometry; at 10 µM; stronger effect = higher value
Sequence of Beta-2 adrenergic receptor (Homo sapiens) (P07550 whole entry, looked up): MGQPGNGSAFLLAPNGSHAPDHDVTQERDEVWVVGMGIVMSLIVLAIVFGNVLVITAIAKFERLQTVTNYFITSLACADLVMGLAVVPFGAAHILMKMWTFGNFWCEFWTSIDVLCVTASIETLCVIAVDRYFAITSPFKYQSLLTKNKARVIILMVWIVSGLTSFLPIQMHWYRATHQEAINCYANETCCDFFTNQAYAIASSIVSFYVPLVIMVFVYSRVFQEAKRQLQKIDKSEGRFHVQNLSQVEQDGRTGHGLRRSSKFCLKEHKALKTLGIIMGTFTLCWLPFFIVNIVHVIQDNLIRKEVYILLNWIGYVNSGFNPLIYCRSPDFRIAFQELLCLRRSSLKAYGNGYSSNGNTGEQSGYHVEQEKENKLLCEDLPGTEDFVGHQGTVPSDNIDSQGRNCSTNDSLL

[11] = molecular target: AP-2 complex subunit beta (Homo sapiens) (UniProt P63010); assay: inhibitors of arrestin peptide binding to AP2, pilot screen, biochemical, validation set, GST-AP2 beads, flow cytometry (AID 504541;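 active = inhibition above 54%, about 3 SD of non-fluorescent compounds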;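 note: AP2 carries R879A mutation and is captured from E. coli lysate; bead-bound FITC arrestin peptide fluorescence measuring arrestin peptide binding to AP2; 0% = DMSO wells and 100% = excess unlabeled arrestin peptide control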); settings: FITC arrestin peptide, at 10 µM, stronger effect = higher value, AP2 beta2 appendage fragment, R879A mutant
Sequence of AP-2 complex subunit beta (Homo sapiens) (P63010 whole entry, looked up, the tested form may be a part, one chain of several): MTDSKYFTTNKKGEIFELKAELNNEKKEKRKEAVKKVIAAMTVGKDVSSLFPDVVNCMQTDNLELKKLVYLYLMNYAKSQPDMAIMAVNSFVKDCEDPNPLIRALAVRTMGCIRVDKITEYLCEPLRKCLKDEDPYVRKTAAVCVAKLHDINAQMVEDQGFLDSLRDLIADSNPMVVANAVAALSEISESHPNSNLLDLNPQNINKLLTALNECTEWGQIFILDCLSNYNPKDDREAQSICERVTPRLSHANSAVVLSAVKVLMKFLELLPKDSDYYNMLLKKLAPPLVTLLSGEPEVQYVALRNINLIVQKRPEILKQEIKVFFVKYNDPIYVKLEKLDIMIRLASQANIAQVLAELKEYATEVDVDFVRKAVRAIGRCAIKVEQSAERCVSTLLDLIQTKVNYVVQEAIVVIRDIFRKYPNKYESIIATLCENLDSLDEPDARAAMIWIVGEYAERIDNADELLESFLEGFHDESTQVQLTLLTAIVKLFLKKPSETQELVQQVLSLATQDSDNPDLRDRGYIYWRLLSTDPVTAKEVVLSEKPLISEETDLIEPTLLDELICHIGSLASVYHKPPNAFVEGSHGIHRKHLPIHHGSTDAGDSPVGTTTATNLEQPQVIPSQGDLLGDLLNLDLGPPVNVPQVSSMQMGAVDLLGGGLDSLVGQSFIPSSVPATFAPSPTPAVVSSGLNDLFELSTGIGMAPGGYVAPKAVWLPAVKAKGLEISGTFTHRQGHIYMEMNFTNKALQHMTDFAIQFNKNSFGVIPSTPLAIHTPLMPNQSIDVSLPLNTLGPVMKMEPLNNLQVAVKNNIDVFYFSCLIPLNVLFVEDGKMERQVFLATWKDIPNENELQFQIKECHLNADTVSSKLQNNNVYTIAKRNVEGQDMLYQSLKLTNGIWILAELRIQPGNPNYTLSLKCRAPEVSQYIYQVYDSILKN

[12] = yeast V-ATPase proton transport modulators, S. cerevisiae, pHLuorin, HTS validation (AID 504600; in the data active = response above about 15%;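 note: plate controls were DMSO for no effect and reference compound for full effect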); settings: S. cerevisiae pHLuorin cytosolic pH, at 10 µM, stronger effect = higher value
[13] = tested on: anti-desmoglein-3 scFv antibody binding to human DSG3; assay: inhibitors of anti-DSG3 scFv binding to DSG3, pilot screen, biochemical, validation compound set, bead-based, flow cytometry (AID 588368;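 active = binding below the plate cutoff, the plate median minus 3 SD, with a reading above zero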;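 note: signal is the median channel fluorescence of bead-bound GFP antibody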); settings: Protein G beads, DSG3-Fc, scFv-GFP binding, at 10 µM, stronger effect = lower value
[14] = inhibitors of fungal efflux pumps CDR1, CDR2, MDR1, pilot screen, validation compound set, multiplex, phenotypic (AID 588506;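 active = efflux inhibition above 0.42, the validation set average plus 4 SD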;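 note: Nile Red retained in cells so higher fluorescence means more efflux inhibition; 0 = negative control wells and 1 = enniatin B 25 µM full block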); settings: S. cerevisiae pump-expressing triplex, Nile Red efflux flow cytometry; at 10 µM; stronger effect = higher value; the pumps come from Candida albicans
[15] = molecular target: ATP-binding cassette sub-family B member 6 (Homo sapiens) (UniProt Q9NP58); assay: ABCB6 transporter inhibitors, pilot screen, K562-ABCB6 cells, flow cytometry, validation set (AID 588550;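 active = inhibition above the screen-wide mean plus 3 SD, about 51%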;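 note: 0% = DMSO wells and 100% = benzethonium chloride 70 µM positive control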); settings: K562-ABCB6 porphyrin accumulation, 1 h, at 10 µM, stronger effect = higher value
Sequence of ATP-binding cassette sub-family B member 6 (Homo sapiens) (Q9NP58 whole entry, looked up): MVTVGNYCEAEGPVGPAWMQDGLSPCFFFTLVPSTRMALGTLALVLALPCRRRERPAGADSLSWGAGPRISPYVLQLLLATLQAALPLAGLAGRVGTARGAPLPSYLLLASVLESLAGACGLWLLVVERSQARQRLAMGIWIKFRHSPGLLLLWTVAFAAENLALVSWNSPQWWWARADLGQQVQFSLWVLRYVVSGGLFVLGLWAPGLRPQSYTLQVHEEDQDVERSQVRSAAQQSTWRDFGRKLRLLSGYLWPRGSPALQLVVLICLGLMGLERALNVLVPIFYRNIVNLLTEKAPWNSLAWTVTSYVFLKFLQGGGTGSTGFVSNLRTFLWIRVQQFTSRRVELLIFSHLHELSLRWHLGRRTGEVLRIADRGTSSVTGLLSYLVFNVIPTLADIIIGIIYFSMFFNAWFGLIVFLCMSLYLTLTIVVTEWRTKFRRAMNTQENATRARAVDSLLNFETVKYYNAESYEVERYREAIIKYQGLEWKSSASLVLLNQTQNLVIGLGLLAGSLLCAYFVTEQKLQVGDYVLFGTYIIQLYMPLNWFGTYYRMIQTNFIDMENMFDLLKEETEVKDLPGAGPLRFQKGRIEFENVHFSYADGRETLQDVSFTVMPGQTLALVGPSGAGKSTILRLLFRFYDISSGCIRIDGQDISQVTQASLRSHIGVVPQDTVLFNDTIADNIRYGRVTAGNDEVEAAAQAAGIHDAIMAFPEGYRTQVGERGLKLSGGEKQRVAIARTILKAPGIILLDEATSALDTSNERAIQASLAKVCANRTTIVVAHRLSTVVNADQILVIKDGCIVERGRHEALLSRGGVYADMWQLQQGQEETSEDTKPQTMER

[16] = promoters of myeloid differentiation in arrested cells, primary screen, cell-based, GFP/MAC1 double positive, flow cytometry, validation set (AID 588685;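 active = differentiation response of at least 50%, scaled between solvent and reference control, from cells with both markers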;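 note: compound exposure lasts four days before antibody staining and flow analysis; 0% = DMSO wells and 100% = 5 µM fulvestrant positive control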); settings: ER-HoxA9 marrow cells, stronger effect = higher value, normalized: vehicle 0, fulvestrant 100

Row | Compound | percent of DMSO control GFP [1] | GFP response vs DMSO [2] | percent response of DMSO control [3] | GFP response vs DMSO [4] | GFP response, % of DMSO [5] | double positive events [6] [%] | vesicle binding response [6] | inhibition [7] | superoxide response (% of plate) [8] | aptamer binding inhibition [9] | response [10] | inhibition [11] | response [12] | binding (% of control) [13] | efflux inhibition (fraction of control) [14] | inhibition [15] | differentiation response [16]
1 | CSCC[C@H](NC(=O)Nc1ccc(C)cc1C)C(=O)O | 99.3% (inactive) | 103% (inactive) | 99.6% (inactive) | 95.7% (inactive) | 96.5% (inactive) | 56.7 | 178% (inactive) | 3.67% (inactive) | 101% (inactive) | 6% (inactive) | 3.91% (inactive) | 6.83% (inactive) | -0.26% (inactive) | 94.5% (inactive) | -0.17 (inactive) | 7% (inactive) | -7.2% (inactive)
2 | Cc1ccsc1C1NC(=O)c2ccccc2N1 (stereo not drawn) | 103% (inactive) | 95.2% (inactive) | 94.8% (inactive) | 93.1% (inactive) | 93.8% (inactive) | 59.5 | 266% (inactive) | 0.94% (inactive) | 102% (inactive) | 1% (inactive) | -6.32% (inactive) | -5.8% (inactive) | -1.97% (inactive) | 97.6% (inactive) | -0.28 (inactive) | 6% (inactive) | -15.2% (inactive)
3 | COc1cc(C2Nc3ccccc3C(=O)N2c2ccccc2)ccc1O (stereo not drawn) | 109% (inactive) | 108% (inactive) | 116% (inactive) | 93.3% (inactive) | 103% (inactive) | 62.9 | 256% (inactive) | 3.7% (inactive) | 90% (inactive) | 0% (inactive) | -10.2% (inactive) | -6.11% (inactive) | 61.2% (active) | 99.7% (inactive) | 0.18 (inactive) | 3% (inactive) | 9.04% (inactive)
4 | O=C(O)CCCNc1ccc(S(=O)(=O)Nc2ccccc2C(=O)O)cc1C(=O)O | 105% (inactive) | 94.1% (inactive) | 116% (inactive) | 83.5% (inactive) | 97% (inactive) | 64.9 | 187% (inactive) | 12% (inactive) | 101% (inactive) | 5% (inactive) | -8.58% (inactive) | -4.62% (inactive) | -5.39% (inactive) | 102% (inactive) | -0.14 (inactive) | 17% (inactive) | 4.15% (inactive)
5 | CC(C)=CCC/C(C)=C/CC/C(C)=N/O | 97.4% (inactive) | 115% (inactive) | 91% (inactive) | 108% (inactive) | 93.5% (inactive) | 59.7 | 199% (inactive) | 6.4% (inactive) | 97.4% (inactive) | 4% (inactive) | 3.47% (inactive) | -1.05% (inactive) | -1.49% (inactive) | 103% (inactive) | 0.08 (inactive) | -63% (inactive) | -2.4% (inactive)
6 | CCOC(=O)N1c2ccccc2C=CC1OCC (stereo not drawn) | 103% (inactive) | 97.7% (inactive) | 102% (inactive) | 108% (inactive) | 109% (inactive) | 57 | 109% (inactive) | 2.93% (inactive) | 110% (inactive) | 3% (inactive) | 2.04% (inactive) | -6.59% (inactive) | -0.43% (inactive) | 103% (inactive) | -0.29 (inactive) | -3% (inactive) | -13.3% (inactive)
7 | C[N+]1(C2CCC3CCCC2C3O)CCCCC1 (stereo not drawn) | 108% (inactive) | 100% (inactive) | 115% (inactive) | 82.8% (inactive) | 103% (inactive) | 64.9 | 326% (inactive) | -2.53% (inactive) | 94.2% (inactive) | 1% (inactive) | -9.71% (inactive) | -10.4% (inactive) | 3.03% (inactive) | 99.3% (inactive) | -0.1 (inactive) | 32% (inactive) | 4.15% (inactive)
8 | COc1ccc(C2C3CCCCC3(O)CCN2C(=O)c2cccs2)cc1 (stereo not drawn) | 102% (inactive) | 105% (inactive) | 97% (inactive) | 107% (inactive) | 107% (inactive) | 61.4 | 376% (inactive) | -0.27% (inactive) | 102% (inactive) | 4% (inactive) | -26.4% (inactive) | -1.09% (inactive) | -1.21% (inactive) | 99% (inactive) | 0.12 (inactive) | -4% (inactive) | -1.05% (inactive)
9 | CN1CCCN=C1COC(=O)C(O)(c1ccccc1)C1CCCCC1 (stereo not drawn) | 103% (inactive) | 107% (inactive) | 93.1% (inactive) | 92.7% (inactive) | 96.5% (inactive) | 64 | 205% (inactive) | 7.85% (inactive) | 98.5% (inactive) | 6% (inactive) | 3.5% (inactive) | 12.1% (inactive) | 4.32% (inactive) | 91.9% (inactive) | -0.14 (inactive) | -5% (inactive) | 5.13% (inactive)
10 | C[N+](C)(C)CCOP(=O)([O-])OC[C@H](O)CO | 103% (inactive) | 103% (inactive) | 105% (inactive) | 108% (inactive) | 114% (inactive) | 60.1 | 133% (inactive) | -3.77% (inactive) | 94.8% (inactive) | 1% (inactive) | 2.22% (inactive) | -6.21% (inactive) | 0.86% (inactive) | 102% (inactive) | 0.25 (inactive) | 22% (inactive) | -6.03% (inactive)
11 | Cc1cc(=O)c2c(O)c(O)ccc2o1 | 102% (inactive) | 107% (inactive) | 98.9% (inactive) | 90.7% (inactive) | 101% (inactive) | 60.3 | 30% (inactive) | -7.72% (inactive) | 105% (inactive) | -4% (inactive) | 5.76% (inactive) | -12.7% (inactive) | -0.09% (inactive) | 98.5% (inactive) | -0.07 (inactive) | 7% (inactive) | 9.04% (inactive)
12 | CCCC(=O)Nc1ccccc1NC(C)=O | 101% (inactive) | 102% (inactive) | 108% (inactive) | 99.1% (inactive) | 104% (inactive) | 65.9 | 170% (inactive) | -9.13% (inactive) | 111% (inactive) | 1% (inactive) | 5.03% (inactive) | -1.46% (inactive) | 0.04% (inactive) | 95.1% (inactive) | 1.13 (active) | 0% (inactive) | -1.65% (inactive)
13 | CC1(C)CC(CNCCC(c2ccc(F)cc2)c2ccco2)CCO1 (stereo not drawn) | 96.1% (inactive) | 110% (inactive) | 106% (inactive) | 82.5% (inactive) | 103% (inactive) | 93.3 | 272% (inactive) | 3.55% (inactive) | 87.8% (inactive) | 3% (inactive) | 4.87% (inactive) | 0.76% (inactive) | 5.44% (inactive) | 104% (inactive) | 0.12 (inactive) | 11% (inactive) | -4.09% (inactive)
14 | O=C1c2ccccc2C2(c3ccccc3)NCCN12 (stereo not drawn) | 101% (inactive) | 102% (inactive) | 109% (inactive) | 95.9% (inactive) | 99.8% (inactive) | 59.5 | 122% (inactive) | -14.5% (inactive) | 92.9% (inactive) | 0% (inactive) | -0.82% (inactive) | 6.52% (inactive) | 11.8% (inactive) | 104% (inactive) | -0.19 (inactive) | 3% (inactive) | -14.8% (inactive)
15 | COc1ccc(OCc2cccc(C(=O)NN)c2)cc1 | 94.8% (inactive) | 97.4% (inactive) | 105% (inactive) | 98.2% (inactive) | 86.3% (inactive) | 59.7 | 167% (inactive) | -8.62% (inactive) | 98.7% (inactive) | 8% (inactive) | 11.1% (inactive) | -3.59% (inactive) | -1.43% (inactive) | 103% (inactive) | -0.28 (inactive) | 3% (inactive) | -13.6% (inactive)
16 | COc1ccc(C2=NOC(COc3ccc4c(C)cc(=O)oc4c3)C2)c(OC)c1 (stereo not drawn) | 99% (inactive) | 94.6% (inactive) | 96% (inactive) | 116% (inactive) | 91.3% (inactive) | 62.4 | 171% (inactive) | -11.8% (inactive) | 99.1% (inactive) | 4% (inactive) | 12.7% (inactive) | 2.4% (inactive) | 1.1% (inactive) | 95.6% (inactive) | 0.04 (inactive) | 10% (inactive) | 3.45% (inactive)
17 | COc1ccc(N2C(=O)C3C(C2=O)C(C(=O)c2ccccc2)N2CCCC32)cc1 (stereo not drawn) | 98.6% (inactive) | 107% (inactive) | 84.4% (inactive) | 122% (inactive) | 95.7% (inactive) | 61.2 | 241% (inactive) | -20.9% (inactive) | 102% (inactive) | 5% (inactive) | 37.4% (inactive) | 4.51% (inactive) | -0.56% (inactive) | 100% (inactive) | -0.24 (inactive) | -7% (inactive) | 12% (inactive)
18 | CC(C[N+](C)(C)C)OC(N)=O (stereo not drawn) | 100% (inactive) | 98.6% (inactive) | 89.9% (inactive) | 104% (inactive) | 110% (inactive) | 66.5 | 164% (inactive) | 11.7% (inactive) | 96.5% (inactive) | 2% (inactive) | -16.4% (inactive) | -15.8% (inactive) | 0.77% (inactive) | 103% (inactive) | 0.08 (inactive) | 12% (inactive) | 0% (inactive)
19 | O=C(O)[C@@H](O)c1ccccc1 | 102% (inactive) | 106% (inactive) | 102% (inactive) | 121% (inactive) | 120% (inactive) | 62 | 168% (inactive) | 16.8% (inactive) | 97% (inactive) | 3% (inactive) | -22.9% (inactive) | 10.1% (inactive) | -0.22% (inactive) | 106% (inactive) | -0.04 (inactive) | 3% (inactive) | -11.9% (inactive)
